Test results taken from PubChem BioAssay (EPA / NIEHS).
Inconclusive results are not listed. Some structures have more than one record in an assay (separate samples or runs), and their calls can disagree. Activity calls are given as the source filed them. How the source made its calls: active means hit-call score of the fitted dose curve at least 0.9, where 1 is the maximum; inconclusive means response in the unintended direction; inactive means score below 0.9.

Tests used:
[1] = biological target: Estrogen receptor (Homo sapiens) (UniProt P03372); test: OT_ER_ERaERa_1440: Odyssey Thera (OT) 24-hour HEK293T Protein-Complementation Assay for Estrogen Receptor-alpha/-alpha Homodimer (AID 2283349);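 further: hits raise fluorescence above DMSO for agonists and antagonists alike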
Outline: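 Readout is the rise in mean fluorescence from reporter fragment complementation when ERα LBD (aa 310-547) units dimerize in HEK293T cells. Measured 24 h after dosing and analysed as increase over DMSO control.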

[2] = biological target: Estrogen receptor (Homo sapiens) (UniProt P03372); test: OT_ER_ERaERa_0480: Odyssey Thera (OT) 8-hour HEK293T Protein-Complementation Assay for Estrogen Receptor-alpha/-alpha Homodimer (AID 2283351);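 further: rise in fluorescence from reassembled reporter fragments on ERα LBD homodimer in nucleus or whole cell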
Outline: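 The readout is complementation of fragments fused to the human ER alpha ligand-binding domain (aa 310-547), stably expressed in HEK293T cells. After 8 h of exposure, the increase in nuclear/cytoplasmic fluorescence was measured by laser scanning cytometry and fitted relative to DMSO.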

[3] = biological target: Estrogen receptor (Homo sapiens) + Estrogen receptor beta (Homo sapiens) (UniProt P03372+Q92731); test: OT_ER_ERaERb_0480: Odyssey Thera (OT) 8-hour HEK293T Protein-Complementation Assay for Estrogen Receptor-alpha/-beta Heterodimer (AID 2283352)
Outline: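 Compound added to HEK293T cells carrying split-reporter-tagged ER-alpha and ER-beta LBDs, incubated 8 hours, then imaged by laser scanning cytometer. Signal rise in nucleus, or nucleus and cytoplasm, over vehicle was fitted in the positive direction.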

[4] = biological target: Androgen Receptor/SRC-1 Co-activator, AR (gene 367) (UniProt P10275); test: OT_AR_ARSRC1_0480: Odyssey Thera (OT) 8-hour HEK293T Protein-Complementation Assay for Androgen Receptor/SRC-1 Co-activator (AID 2283354);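 further: hits raise the complementation signal above DMSO so AC50 marks enhancers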
Outline: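 HEK293T cells stably expressing AR and SRC-1 fused to split Venus YFP fragments via (Gly4Ser)2 linkers were read 8 h after compound dosing. Complementation was imaged at 488 and 635nm, and nuclear/cytoplasmic fluorescence ratio (488nm) was taken over ≥400 cells; gain-of-signal versus DMSO.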

[5] = biological target: Bile acid receptor (Homo sapiens) (UniProt Q96RI1); test: NVS_NR_hFXR_Antagonist: NovaScreen (NVS) Nuclear Receptor Binding Assay for human Farnesoid X Receptor Antagonism (FXR) (AID 2283350)
Outline: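 Cell-free TR-FRET ligand-binding read-out on human FXR (NR1H4) in antagonist mode, measured 1 h after dosing. Primary screen in duplicate at 25 uM, actives retested in concentration series; signal loss scored versus DMSO.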

[6] = biological target: Estrogen receptor (Homo sapiens) (UniProt P03372); test: NVS_NR_hER: NovaScreen (NVS) Nuclear Receptor Binding Assay for human Estrogen Receptor (ER) (AID 2283348)
Outline: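 Cell-free radioligand binding with protein extracted from MCF7 cells; scintillation counting 18 hours after dosing. Loss of signal versus DMSO baseline read as displacement; primary single-concentration screen at 25 uM in duplicate, actives retested in concentration series.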

Estrogen receptor (Homo sapiens) + Estrogen receptor beta (Homo sapiens), sequence (P03372 whole entry, looked up): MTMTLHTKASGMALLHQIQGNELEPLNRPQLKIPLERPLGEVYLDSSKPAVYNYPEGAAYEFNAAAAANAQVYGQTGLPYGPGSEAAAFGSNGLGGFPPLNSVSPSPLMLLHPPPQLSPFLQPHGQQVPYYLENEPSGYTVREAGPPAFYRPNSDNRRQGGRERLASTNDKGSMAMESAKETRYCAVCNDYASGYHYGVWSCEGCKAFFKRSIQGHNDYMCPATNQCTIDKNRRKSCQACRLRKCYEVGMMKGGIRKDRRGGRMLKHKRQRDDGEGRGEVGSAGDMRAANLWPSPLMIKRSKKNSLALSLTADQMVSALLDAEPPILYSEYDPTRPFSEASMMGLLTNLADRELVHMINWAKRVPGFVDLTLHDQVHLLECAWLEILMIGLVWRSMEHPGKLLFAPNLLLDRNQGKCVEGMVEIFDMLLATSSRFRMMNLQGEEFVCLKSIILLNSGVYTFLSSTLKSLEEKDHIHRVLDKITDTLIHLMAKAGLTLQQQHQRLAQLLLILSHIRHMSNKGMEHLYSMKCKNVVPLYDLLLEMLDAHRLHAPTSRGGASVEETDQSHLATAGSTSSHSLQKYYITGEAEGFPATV
Estrogen receptor (Homo sapiens) + Estrogen receptor beta (Homo sapiens), sequence (Q92731 whole entry, looked up): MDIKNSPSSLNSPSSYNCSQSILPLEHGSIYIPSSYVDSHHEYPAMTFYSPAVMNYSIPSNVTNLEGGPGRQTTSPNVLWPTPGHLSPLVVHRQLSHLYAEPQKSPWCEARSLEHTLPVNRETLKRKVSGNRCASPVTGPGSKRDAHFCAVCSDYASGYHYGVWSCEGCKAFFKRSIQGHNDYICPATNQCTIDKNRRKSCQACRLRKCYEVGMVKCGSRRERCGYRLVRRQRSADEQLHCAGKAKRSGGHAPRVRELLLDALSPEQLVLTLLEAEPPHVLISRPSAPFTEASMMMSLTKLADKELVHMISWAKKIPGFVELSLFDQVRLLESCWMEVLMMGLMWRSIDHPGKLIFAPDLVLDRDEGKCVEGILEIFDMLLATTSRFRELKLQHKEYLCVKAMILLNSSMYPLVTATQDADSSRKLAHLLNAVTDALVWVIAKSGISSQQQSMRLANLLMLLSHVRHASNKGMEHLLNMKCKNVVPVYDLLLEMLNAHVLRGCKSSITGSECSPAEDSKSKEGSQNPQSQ
Estrogen receptor (Homo sapiens), sequence (P03372 whole entry, looked up, the tested form may be a part): as the sequence (P03372 whole entry, looked up) above
Androgen Receptor/SRC-1 Co-activator, AR (gene 367), sequence (P10275 whole entry, looked up, the tested form may be a part): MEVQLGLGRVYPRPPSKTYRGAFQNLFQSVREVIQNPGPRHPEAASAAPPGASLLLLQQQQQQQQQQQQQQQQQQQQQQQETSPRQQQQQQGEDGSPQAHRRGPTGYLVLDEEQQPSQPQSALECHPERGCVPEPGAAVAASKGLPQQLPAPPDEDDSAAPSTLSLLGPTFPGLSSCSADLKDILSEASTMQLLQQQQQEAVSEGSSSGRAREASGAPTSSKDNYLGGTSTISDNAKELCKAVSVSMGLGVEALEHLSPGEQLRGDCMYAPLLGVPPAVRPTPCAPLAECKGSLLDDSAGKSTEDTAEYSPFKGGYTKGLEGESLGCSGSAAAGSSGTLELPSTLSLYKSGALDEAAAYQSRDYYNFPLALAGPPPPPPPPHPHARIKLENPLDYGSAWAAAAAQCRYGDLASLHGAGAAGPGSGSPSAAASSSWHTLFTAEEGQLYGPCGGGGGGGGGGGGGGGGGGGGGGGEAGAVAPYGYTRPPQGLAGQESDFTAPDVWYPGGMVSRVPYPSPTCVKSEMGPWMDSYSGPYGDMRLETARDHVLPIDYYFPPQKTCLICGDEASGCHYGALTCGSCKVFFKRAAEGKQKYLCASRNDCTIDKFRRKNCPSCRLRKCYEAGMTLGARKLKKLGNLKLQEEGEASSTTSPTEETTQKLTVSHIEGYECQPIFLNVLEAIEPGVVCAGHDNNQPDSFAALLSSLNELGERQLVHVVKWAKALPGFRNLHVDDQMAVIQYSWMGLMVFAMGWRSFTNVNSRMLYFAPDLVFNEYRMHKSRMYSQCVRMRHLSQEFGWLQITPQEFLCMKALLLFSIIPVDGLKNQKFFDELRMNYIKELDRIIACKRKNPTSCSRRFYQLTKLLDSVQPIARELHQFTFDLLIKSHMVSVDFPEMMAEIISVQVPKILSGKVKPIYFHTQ
Bile acid receptor (Homo sapiens), sequence (Q96RI1 whole entry, looked up): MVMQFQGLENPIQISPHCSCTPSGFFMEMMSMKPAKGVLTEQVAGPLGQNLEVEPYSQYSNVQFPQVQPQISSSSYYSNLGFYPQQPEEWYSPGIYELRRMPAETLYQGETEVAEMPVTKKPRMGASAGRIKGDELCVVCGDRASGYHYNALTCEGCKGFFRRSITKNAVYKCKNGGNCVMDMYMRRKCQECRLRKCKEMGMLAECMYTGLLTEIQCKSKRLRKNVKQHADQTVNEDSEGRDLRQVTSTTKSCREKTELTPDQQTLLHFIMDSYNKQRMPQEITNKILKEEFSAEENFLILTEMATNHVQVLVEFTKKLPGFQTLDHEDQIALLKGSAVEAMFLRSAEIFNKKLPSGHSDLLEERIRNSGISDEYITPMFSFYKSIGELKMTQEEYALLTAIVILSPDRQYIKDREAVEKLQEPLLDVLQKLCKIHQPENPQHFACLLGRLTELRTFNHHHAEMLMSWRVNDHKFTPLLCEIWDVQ

CC(O)C(=O)O (stereo not drawn)
outcome [1]: inactive | outcome [2]: inactive

N#C[C@@H]1CC(F)(F)CN1C(=O)CNC1CC2CCC(C1)N2c1ncccn1 (stereo partly drawn)
outcome [1]: inactive | outcome [2]: inactive | outcome [3]: inactive | outcome [4]: inactive

CC(O)CO (stereo not drawn)
outcome [1]: inactive | outcome [5]: inactive | outcome [2]: inactive

CCc1nn(C2CCCCC2)c2cc(C3(C#N)CCC(C(=O)O)CC3)ccc12 (stereo not drawn)
outcome [6]: inactive | outcome [1]: inactive | outcome [2]: inactive | outcome [3]: inactive

c1ccc2c(c1)ccc1ccccc12
outcome [1]: inactive | outcome [2]: inactive | outcome [4]: inactive

c1ccc2c(c1)Cc1ccccc1-2
outcome [6]: inactive | outcome [1]: inactive | outcome [2]: inactive | outcome [3]: inactive

Cc1cc(C)c(O)c(C)c1
outcome [6]: inactive | outcome [1]: inactive | outcome [2]: inactive

CCCCCCCCCCCCN1CCCC1=O
outcome [6]: inactive | outcome [1]: inactive

O=C(O)Cc1cc(I)c(Oc2cc(I)c(O)c(I)c2)c(I)c1
outcome [6]: inactive | outcome [1]: inactive | outcome [2]: inactive | outcome [3]: inactive

CCCCOCCO
outcome [1]: inactive | outcome [2]: inactive

O=[N+]([O-])c1ccc(O)cc1
outcome [6]: inactive | outcome [1]: inactive | outcome [2]: inactive

CCCCCCCCOC(=O)CCCCCCCCC(=O)OCCCCCCCC
outcome [1]: inactive | outcome [2]: inactive | outcome [3]: inactive

CC(C)(C)c1ccc(O)c(C(C)(C)C)c1
outcome [1]: inactive | outcome [2]: inactive

CCc1ccc(CCOc2ccc(CC3SC(=O)NC3=O)cc2)nc1 (stereo not drawn)
AC50 [1]: 75.1 µM (active) | AC50 [2]: 76.7 µM (active) | outcome [3]: inactive

CCCCCCCCC(=O)O
outcome [1]: inactive | outcome [2]: inactive | outcome [3]: inactive

CC(C)(C)c1cc(C(C)(C)C)c(O)c(C(C)(C)C)c1
outcome [1]: inactive | outcome [2]: inactive | AC50 [3]: 50 µM (active)

c1ccc2cc3c(ccc4ccccc43)cc2c1
outcome [6]: inactive | outcome [1]: inactive | outcome [5]: inactive | outcome [2]: inactive

Cc1cc(CCN2CCN(c3nsc4ccccc34)CC2)cc2c1NC(=O)CC2(C)C
outcome [6]: inactive | outcome [1]: inactive | outcome [2]: inactive | outcome [3]: inactive | AC50 [4]: 15.4 µM (active)

CN1CCN(c2ccccc2/C=C2\SCCN(c3ccc(Cl)c(Cl)c3)C2=O)CC1
outcome [1]: inactive | outcome [5]: inactive | outcome [2]: inactive

CCCCC(CC)COC(=O)CCCCC(=O)OCC(CC)CCCC (stereo not drawn)
outcome [1]: inactive | outcome [5]: inactive | outcome [2]: inactive | outcome [3]: inactive

CN1CCC[C@H]1c1cccnc1
outcome [1]: inactive | outcome [2]: inactive | outcome [3]: inactive

OCCC(F)(F)C(F)(F)C(F)(F)C(F)(F)C(F)(F)C(F)(F)F
outcome [1]: inactive | outcome [2]: inactive | outcome [3]: inactive

Cc1ccc(S(=O)(=O)O)c(C)c1
AC50 [1]: 56.2 µM (active) | outcome [1]: inactive | outcome [2]: inactive
